HP1b binding inh: HTS for Inhibitors of HP1-beta Chromodomain Interactions with Methylated Histone Tails | Chromobox protein homolog 1 (Homo sapiens), P83916 | AlphaScreen HP1-beta / biotin-H3K9me3 peptide binding | Potency, µM (titrated, usually from 114 µM), actives largely listed as inhibitors | 390,000 compounds, 0.56% hits | AID 540317, 2011; further: nearly all actives have a fitted effect of over 70% in size
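HP1-beta protein (50 nM final) preincubated 30 min at room temperature with biotinylated H3(1-18)K9me3 peptide (50 nM) in PBS pH 7.4, 0.01% Tween-20, then compound added for 30 min. AlphaScreen streptavidin donor/nickel chelate acceptor beads (10 ug/mL final), 30 min dark, luminescence read.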
Six1-Eya2 inh: qHTS Assay for Inhibitors of the Six1/Eya2 Interaction | 360,000 compounds, 0.56% hits | Homeobox protein SIX1 (Homo sapiens) + Protein phosphatase EYA2 (Homo sapiens), … | activity change, % (test concentration not listed) | AlphaScreen GST-Six1/His-Eya2 binding, biochemical; active compounds read low; in the data active means activity change below about -65%; inconclusive means mostly about -30% to -63%
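Homogeneous AlphaScreen proximity assay pairing GST-Six1 with His-tagged Eya2 (added as 5X mix: 250 nM and 500 nM) in 50 mM Tris pH 8.0, 300 mM NaCl, 1 mM TCEP. Glutathione donor and nickel acceptor beads; 1 h, 37 °C, dark.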
TDP1 block: qHTS Assay for Inhibitors of Tyrosyl-DNA Phosphodiesterase (TDP1); recombinant TDP1, AlphaScreen DNA substrate cleavage; Potency, µM (series often up to 130 µM), hits mostly inhibitors; 350,000 compounds, 0.28% hits; further: nearly all actives have a fitted effect of over 40% in size
Target sequence (Q9NUW8 whole entry, looked up): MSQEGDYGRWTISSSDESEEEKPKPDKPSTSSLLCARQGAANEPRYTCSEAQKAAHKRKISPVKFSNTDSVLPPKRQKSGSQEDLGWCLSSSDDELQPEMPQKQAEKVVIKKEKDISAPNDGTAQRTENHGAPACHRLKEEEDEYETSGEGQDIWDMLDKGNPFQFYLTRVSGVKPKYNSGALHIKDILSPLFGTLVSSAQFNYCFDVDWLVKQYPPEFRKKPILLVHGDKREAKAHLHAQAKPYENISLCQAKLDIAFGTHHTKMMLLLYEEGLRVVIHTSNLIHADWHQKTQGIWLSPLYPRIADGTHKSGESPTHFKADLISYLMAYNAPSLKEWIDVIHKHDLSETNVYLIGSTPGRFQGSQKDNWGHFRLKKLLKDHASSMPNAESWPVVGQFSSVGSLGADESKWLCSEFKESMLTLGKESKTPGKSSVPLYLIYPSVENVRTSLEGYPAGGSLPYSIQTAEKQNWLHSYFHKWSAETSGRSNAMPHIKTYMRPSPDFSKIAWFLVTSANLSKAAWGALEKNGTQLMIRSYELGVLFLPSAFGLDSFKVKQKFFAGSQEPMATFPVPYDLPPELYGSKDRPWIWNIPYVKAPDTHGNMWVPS
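Recombinant human Tdp1 (E. coli-expressed, 1 nM final) preincubated with compounds 15 min at room temperature, then 5'-biotin/3'-phosphotyrosine-FITC DNA substrate (15 nM final) added for 5 min. AlphaScreen beads (10 ug/ml final) added 10 min; cleavage lowers signal.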
BAZ2B block: qHTS Assay for Inhibitors of BAZ2B; AID 504333, 2011; Potency, µM (highest dose often 114 µM), hits mostly inhibitors; AlphaScreen BAZ2B-H3K14Ac peptide displacement; 360,000 compounds, 4.4% hits; further: nearly all actives have a fitted effect of over 60% in size
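In this displacement format the biotinylated H3(5-23) peptide acetylated at Lys14 serves as ligand at 50 nM, with BAZ2B at 50 nM in PBS pH 7.4 containing 0.01% Tween-20. Donor and acceptor beads are 10 ug/mL final.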
CtBP-E1A inh: qHTS Assay for Inhibitors of the CtBP/E1A Interaction | AID 651724, 2012 | activity change, % (test concentration not listed) | AlphaScreen GST-E1A/His-CtBP binding, 1536-well; active compounds read low | CtBP / adenovirus E1A interaction (AlphaScreen) | 340,000 compounds, 0.49% hits; in the data active means activity change below about -65%; inconclusive means mostly about -30% to -63%
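AlphaScreen with 125 nM GST-E1A and 125 nM His-CtBP (5X stocks) in Tris pH 8.0, 300 mM NaCl, BSA, Tween 20, TCEP. Compounds preincubated 2 h at 37 deg C, then glutathione donor/nickel acceptor beads added for 1 h at 37 deg C in dark.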
JMJD2A Tudor inh: qHTS Assay for Inhibitors of JMJD2A-Tudor Domain | AlphaScreen JMJD2A-Tudor / H3K4me3 peptide binding | 390,000 compounds, 4.4% hits | Potency, µM (doses to about 114 µM), actives largely listed as inhibitors | AID 504339, 2011 | Lysine-specific demethylase 4A (Homo sapiens), O75164; further: nearly all actives have a fitted effect of over 50% in size
Numbers stand for hits; 0 = inactive; ? = inconclusive; - = no result given; [ ] = remark or other dose. Only some compounds are listed: those with a hit (about 5.3% of all), similar ones and a draw of the others. Unless noted, the call rests on the fitted dose curve; in most records, active means well fitted inhibition curve with a large enough effect; inconclusive means small, poorly fitted or top-dose-only effect; inactive means no such curve, though single readings can be large or run the other way.

SMILES	HP1b binding inh	Six1-Eya2 inh	TDP1 block	BAZ2B block	CtBP-E1A inh	JMJD2A Tudor inh
COc1cc(/C=N/Nc2ccc(F)cc2F)cc(OC)c1O	?	0	0	?	0	79µM
CCOc1cccc(OCCOCCN(C)Cc2ccccc2)c1	0	0	0	0	0	0
CC(=O)Oc1ccc(N2C(=O)C3C(C2=O)C(C(=O)c2ccc(Cl)cc2)N2CCCC32)cc1 (stereo not drawn)	?	0	0	0	0	45µM
CCN(C)c1ccc(/C=N\n2nnnc2N)cc1	0	0	50.1µM	0	0	0
COCCNc1cc(N2CCN(C3CCCCC3)CC2)c2noc3c2c1C(=O)c1ccccc1-3	?	-	0	?	-	50.1µM
Cc1ccc(-c2noc(COc3ccc(Br)c(C)c3)n2)cc1	0	-	0	0	-	0
Cc1cc(C)cc(-n2ccn3c(CC(C)(C)CC(=O)O)nnc3c2=O)c1	0	-	0	0	-	0
CCc1ccc(Nc2n[n+](-c3ccccc3)c(-c3ccc(N(CC)CC)cc3)s2)cc1	?	0	-	40µM	0	40µM
CCN(Cc1ccccc1)c1ccc(/C=N/NS(=O)(=O)c2ccc(C)c([N+](=O)[O-])c2)cc1	?	0	0	?	0	?
Nc1cc2nc[nH]c2cc1N	0	?	79µM	28µM	?	50µM
COc1ccc(Cn2c(O)c(C=Nc3ccccc3C(=O)O)c3ccccc3c2=O)cc1	0	0	0	79µM	0	0
COc1ccc(Nc2nc3ccc(OC)cc3s2)cc1	0	0	0	56µM	0	?
CC1CCCN(C(=O)C2CCN(Cc3ccc4c(c3)OCO4)CC2)C1 (stereo not drawn)	0	0	0	0	0	2.2µM
Cc1ccc(S(=O)(=O)NC(C)(C)CN2CCC(Cc3ccccc3)CC2)cc1	0	0	-	56µM	0	40µM
O=S(=O)(Nc1nc(-c2sccc2Cl)cs1)c1cc(Cl)ccc1Cl	?	0	0	50.1µM	0	50.1µM
Cc1ccc2nc3c(c(N)c2c1)CCN3c1ccccc1	?	0	0	56µM	0	0.79µM
O=C(O)c1ccc(-c2ccc(/C=C3\NC(=O)N(Cc4ccc(Cl)cc4)C3=O)o2)cc1	0	0	13µM	?	-	0
O=C(Nc1ccc(Br)cc1)c1ccco1	0	0	0	0	0	0
CCCN(CCC)CC(O)Cn1cc(/C=C/C(=O)c2ccc(C)cc2)c2ccccc21 (stereo not drawn)	0	-	0	22µM	-	?
C=CCN1C(=O)/C(=C2/Sc3ccccc3N2CC)SC1=S	0	0	-	0	0	0
Cc1ccc2[nH]c(C)c(/C=N/Nc3nc4ccccc4s3)c2c1	0	0	0	?	0	45µM
CCCCOc1ccc(C(=O)Nc2ccc(CN3CCOCC3)cc2)cc1	0	0	-	0	0	0
CC1=C(C(=O)NCc2ccc(Cl)cc2)C2(CCC(C)CC2)OC1=O (stereo not drawn)	0	0	0	0	0	0
COc1ccc(-c2nnc(SCC(=O)Nc3ccc(Cl)cc3)s2)cc1	0	-	0	0	-	0
O=C(O)CC1S/C(=N/N=C/C=C/c2ccccc2)NC1=O (stereo not drawn)	0	?	0	79µM	0	79µM
SMILES	HP1b binding inh	Six1-Eya2 inh	TDP1 block	BAZ2B block	CtBP-E1A inh	JMJD2A Tudor inh
CC(=O)Nc1ccc(S(=O)(=O)N2CCN(S(=O)(=O)c3ccccc3)CC2)cc1	0	0	-	0	0	0
O=C1NC(=S)S/C1=C/c1ccc(N2CCOCC2)o1	35.5µM	?	0	20µM	0	39.8µM
O=C(Cn1cc(C(F)(F)F)ccc1=O)N/N=C/c1ccc(F)cc1	0	0	0	0	0	0
CN(C)S(=O)(=O)c1ccc(=S)[nH]c1	?	0	0	-	0	56.2µM
N#Cc1c(Cl)nsc1NN	45µM	0	0	14µM	0	50µM
COC(=O)NC(c1ccco1)[C@]1(C(C)=O)CCCC1=O (stereo partly drawn)	-	-	0[21 µM]	-	-	-
Cc1cc(C(=O)N/N=C/c2cc(N=Nc3ccccc3)ccc2O)n[nH]1	0	-90.4	0	0	0	?
C=CCSC(=C(C#N)C#N)c1cc2c([nH]1)CCCC2	?	0	0	50.1µM	0	50.1µM
Cc1onc(-c2ccccc2)c1-c1n[nH]c(=S)n1-c1ccc(C(=O)O)cc1	0	0	0	?	0	45µM
O=C(CNCc1ccccc1Cl)Nc1ccccc1N1CCCCC1	?	0	0	22µM	0	22µM
CC(=O)Nc1ccc(NS(=O)(=O)c2c(C(=O)N3CCC(C)CC3)c(C)n(C)c2C)cc1	0	-	0	0	-	0
COc1ccc(OC)c(CNC(=O)c2ccc(C)c(NC(=O)c3nsc4ccccc34)c2)c1	0	-	0	0	-	0
Cc1ccc(CNC(=O)C2CCCN2S(=O)(=O)c2ccc(F)cc2)cc1 (stereo not drawn)	0	0	0	0	0	0
CCCCOc1ccc(-c2nnc(-c3ccncc3)o2)cc1	0	0	0	0	0	0
COC1[C@@H](OC)C[C@H](C)[C@@H](OC)C2=CC(=O)C=C(NC(=O)/C(C)=C/C=C\[C@H](OC)[C@@H](OC(N)=O)/C(C)=C/[C@@H]1C)C2=O (stereo partly drawn)	-	-	0	-	-	-
O=C(CN1CCCCC1)N/N=C/c1ccc(Cl)cc1	0	0	0	?	-	0
COc1ccc(CCNc2nc(=S)[nH]c3cc(OC)c(OC)cc23)cc1OC	0	-88.0	0	0	-	?
CCCCOC(=O)Nc1ccc(C(N)=O)cc1	0	0	0	0	0	0
COc1ccc(NC(=O)C2CCN(S(=O)(=O)c3ccc4c(c3)CCCC(=O)N4)CC2)cc1Cl	0	-	0	0	-	0
O=c1[nH]c(CN2CCN(c3ccc(O)cc3)CC2)nc2scc(-c3ccc(Cl)cc3)c12	?	?	0	?	0	45µM
CCOc1cc(/C=N\Nc2nc(-c3ccc(C)cc3)c(NC(C)=O)s2)ccc1O	?	0	-	0	?	28µM
CCOc1ccc(NC(=O)c2cc(=O)[nH]c3ccccc23)cc1	0	0	0	56.2µM	0	0
CCOc1ccc(C2c3c(oc4ccc(C)cc4c3=O)C(=O)N2CCCN2CCOCC2)cc1 (stereo not drawn)	0	-	0	0	-	0

Screens from PubChem BioAssay.
